{"source": "paper PMC7819943", "about": "“Rice protein-binding microarrays: a tool to detect cis-acting elements near promoter regions in rice”", "note": "Whole data set: some 68,000 sequences, median “fluorescence intensity (a.u.)” near 9,100, cut for the highest 2% near 16,000. The entries come from a sample that favours the highest values as a whole."}
{"molecular_target": "OsWRKY34 (Oryza sativa, UniProt Q0JBA9 1-250)", "sequence (Q0JBA9 entry or part of it)": "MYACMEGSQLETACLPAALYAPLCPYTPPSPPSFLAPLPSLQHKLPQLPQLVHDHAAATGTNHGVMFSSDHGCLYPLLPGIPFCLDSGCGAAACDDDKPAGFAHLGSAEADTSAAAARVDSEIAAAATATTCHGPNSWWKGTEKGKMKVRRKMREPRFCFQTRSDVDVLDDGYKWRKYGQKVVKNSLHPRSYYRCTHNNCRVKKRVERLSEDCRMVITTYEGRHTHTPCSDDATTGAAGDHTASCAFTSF", "assay": "protein-binding microarray (RPBM); PBS, 2% BSA, 51.3 ng/ul salmon testes DNA, 50 uM zinc acetate, 200 nM TF, 25 C, 1 h; high values mean tight binding", "details": "protein: recombinant; tags: N-terminal polyhistidine and DsRed monomer fusion (pET32a); label: CyDye5-dUTP incorporated in the synthesized complementary strand; 3' TTTTT single-stranded linker to array surface; dsDNA, one strand shown", "outline": "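Per-feature fluorescence intensity (arbitrary units), read on an Axon 4000B scanner, is the binding signal. Transcription factors carrying an N-terminal polyhistidine tag and DsRed fusion were expressed in E. coli BL21-CodonPlus and purified on Ni–NTA. A custom Agilent array, made double-stranded by primer extension with Cy5-dUTP and blocked with 2% BSA, was incubated with 200 nM protein in PBS, 2% BSA, salmon testes DNA and 50 µM zinc acetate at 25 °C for 1 h and then washed.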"}
{"sequence": "CCTCTCTTTCTCTCACTCTCTGTGACTCTTGTCTTTTTGTCGGAGTCACCTAGTGCAG", "binding signal": "8390 fluorescence intensity (a.u.)"}
{"sequence": "TTTGACATCATTGACTTTTTAGCACATATTTGACCGTTCGCGGAGTCACCTAGTGCAG", "binding signal": "14400 fluorescence intensity (a.u.)"}
{"sequence": "ATTTTTGTCTTGAGTTAACACCGTCACGTTGCCTTCACGGCGGAGTCACCTAGTGCAG", "binding signal": "9960 fluorescence intensity (a.u.)"}
{"sequence": "TTACCAAACTGAAAATAAAAATGTGTGTTTTTTTTAATATCGGAGTCACCTAGTGCAG", "binding signal": "9410 fluorescence intensity (a.u.)"}
{"sequence": "CCATCTCCTTCAGCCTTCGCTTCATCTGGTCGAGCTCCTGCGGAGTCACCTAGTGCAG", "binding signal": "9080 fluorescence intensity (a.u.)"}
{"sequence": "TCTGTATATAAGGCCTGATTTAGTTCCCAAATTTTTTTTCCGGAGTCACCTAGTGCAG", "binding signal": "8100 fluorescence intensity (a.u.)"}
{"sequence": "GGCCATCATCATTTGTTCCTCATCTTACTCTAGCTTCTCCCGGAGTCACCTAGTGCAG", "binding signal": "9470 fluorescence intensity (a.u.)"}
{"sequence": "GGGGACGCAGGAGGAGGTGGGTGGGTCGAGCTCGCTTGCGCGGAGTCACCTAGTGCAG", "binding signal": "15400 fluorescence intensity (a.u.)"}
{"sequence": "TCTATTTTATTTGGGTGGGGATAGTTTTAGTGGGAATTTGCGGAGTCACCTAGTGCAG", "binding signal": "24200 fluorescence intensity (a.u.)"}
{"sequence": "CTTGTTGATGTGGGTGTTTCTTGGTCGATCCTTCTTGTTTCGGAGTCACCTAGTGCAG", "binding signal": "8330 fluorescence intensity (a.u.)"}
{"sequence": "GAACTGCTCCCTCCATCCATAAATATTTGACGCCGTTGACCGGAGTCACCTAGTGCAG", "binding signal": "11900 fluorescence intensity (a.u.)"}
{"sequence": "TGTGCTGTGTGGTGTACTGGTGTGTGGGCTTAATAATTGTCGGAGTCACCTAGTGCAG", "binding signal": "14200 fluorescence intensity (a.u.)"}
{"sequence": "GTGATGTGCTGCAACCTCGCCGCCAGCCGCGCCCTGTGCGCGGAGTCACCTAGTGCAG", "binding signal": "8560 fluorescence intensity (a.u.)"}
{"sequence": "TGACTTTTTATCATATGTTTGACCGTTCGTCTTATTCAAACGGAGTCACCTAGTGCAG", "binding signal": "10900 fluorescence intensity (a.u.)"}
{"sequence": "TTTATTTTTTTTGTTACTTTTGGGATAAATTTACAATTACCGGAGTCACCTAGTGCAG", "binding signal": "9060 fluorescence intensity (a.u.)"}
{"sequence": "GCTGTGTGTACATATTACTAGTACTACTTAATACGTGCTTCGGAGTCACCTAGTGCAG", "binding signal": "11200 fluorescence intensity (a.u.)"}
{"sequence": "AAGGTCGTTGACTTTTTATTCGTCCTCGTCTAATTTCTCCCGGAGTCACCTAGTGCAG", "binding signal": "33600 fluorescence intensity (a.u.)"}
{"sequence": "GCGGGTGTGGCATTGTGGGTAATCTCGGCCGTTCAAATATCGGAGTCACCTAGTGCAG", "binding signal": "17300 fluorescence intensity (a.u.)"}
{"sequence": "GTGTTCTCATTGTATTGGGTATTCAAATGTTTTGTAATATCGGAGTCACCTAGTGCAG", "binding signal": "9730 fluorescence intensity (a.u.)"}
{"sequence": "AATATGTACTACTTCCGTTTCAGGTTATAAGACTTTCTAGCGGAGTCACCTAGTGCAG", "binding signal": "8400 fluorescence intensity (a.u.)"}
{"sequence": "AATCATCACATCATCACCGTCATCTTCTCTAGCATAGCAACGGAGTCACCTAGTGCAG", "binding signal": "8050 fluorescence intensity (a.u.)"}
{"sequence": "CCTTCCCATGCTGCTGTGATGTGTCATACGCCGCCGCCACCGGAGTCACCTAGTGCAG", "binding signal": "9920 fluorescence intensity (a.u.)"}
{"sequence": "TCCCAACCACACCCACCCACCCGCCCAATCCATCCACCAACGGAGTCACCTAGTGCAG", "binding signal": "8860 fluorescence intensity (a.u.)"}
{"sequence": "TCCCTTCAAATATTGTTTTTCTTTTAACACTCAATCTCTCCGGAGTCACCTAGTGCAG", "binding signal": "8940 fluorescence intensity (a.u.)"}
{"sequence": "TAGAATTACATCTGATATACCGGTCTTACGCTCTTAGATTCGGAGTCACCTAGTGCAG", "binding signal": "8860 fluorescence intensity (a.u.)"}
{"sequence": "GCCCAGCCCAGGCCCACCTTATGTTTTGTTGCATCTCTACCGGAGTCACCTAGTGCAG", "binding signal": "10700 fluorescence intensity (a.u.)"}
{"sequence": "TGCCTAGATGAATACTGCATGTTTTTTTTTTGTTTGATTTCGGAGTCACCTAGTGCAG", "binding signal": "9620 fluorescence intensity (a.u.)"}
{"sequence": "TCATCCGCACCAACACCATTAGTTATATTACCCACACATCCGGAGTCACCTAGTGCAG", "binding signal": "8520 fluorescence intensity (a.u.)"}
{"sequence": "CACAGGGCATGAATTGATGAATAGGATGGCCATTTTTTTTCGGAGTCACCTAGTGCAG", "binding signal": "65000 fluorescence intensity (a.u.)"}
{"sequence": "TCCACCCATCCTCATCATTATCCTCTCTCTCCTCTCTCACCGGAGTCACCTAGTGCAG", "binding signal": "9640 fluorescence intensity (a.u.)"}
{"sequence": "AATAGGGCATGAACCCCAGCCATTTCTCCTCATCCCACACCGGAGTCACCTAGTGCAG", "binding signal": "63200 fluorescence intensity (a.u.)"}
{"sequence": "CTCTCTCCACCCTCAGCCGCCACACTCCCATCCATTCTCCCGGAGTCACCTAGTGCAG", "binding signal": "9060 fluorescence intensity (a.u.)"}
{"sequence": "TCCACCCATCGTTCTCATGACCTGCCAACCCCATCCCAGCCGGAGTCACCTAGTGCAG", "binding signal": "10000 fluorescence intensity (a.u.)"}
{"sequence": "GAACCCACATCCCACCATGACGCGCAATTACCTCATTATCCGGAGTCACCTAGTGCAG", "binding signal": "17000 fluorescence intensity (a.u.)"}
{"sequence": "TTTTTTACCATGGGTCTTGCATTGAATTTTTCTTTTTTTTCGGAGTCACCTAGTGCAG", "binding signal": "9890 fluorescence intensity (a.u.)"}
{"sequence": "TCCTGTGCGCCTCCCTCGAGCGTGTGACTGTGTTTGTGACCGGAGTCACCTAGTGCAG", "binding signal": "8710 fluorescence intensity (a.u.)"}
{"sequence": "TTTAAGTTTGTTTGGTTGTGGGTTATAGGCTCTATTTCAACGGAGTCACCTAGTGCAG", "binding signal": "12000 fluorescence intensity (a.u.)"}
{"sequence": "ATTTGCATGACATATATCATTACTACATTATTTTATATAGCGGAGTCACCTAGTGCAG", "binding signal": "8930 fluorescence intensity (a.u.)"}
{"sequence": "GTGTGTTATTTTCTTCCACTCTTTAGTTTTCACTTTTTGACGGAGTCACCTAGTGCAG", "binding signal": "9240 fluorescence intensity (a.u.)"}
{"sequence": "GTTGCCCTTTTGCTCCTGTTGTCTTCTCCGCTCCTGTCGTCGGAGTCACCTAGTGCAG", "binding signal": "9800 fluorescence intensity (a.u.)"}
{"sequence": "TGGCATTTTTTTTTTCTTGTGAAAAACCGACGAGAGGAAGCGGAGTCACCTAGTGCAG", "binding signal": "8190 fluorescence intensity (a.u.)"}
{"sequence": "GTTCATTTTATAGTCTAGCAAAATTTCCTCTCTTTTTTTTCGGAGTCACCTAGTGCAG", "binding signal": "10700 fluorescence intensity (a.u.)"}
